According to the supplement of paper PMC13380429:

System: Vero E6 infected with SARS-CoV-2
Test: inhibition of SARS-CoV-2 cytopathic effect; higher = more antiviral protection, active = above 15
Settings: 48 h

Measured: inhibition of SARS-CoV-2 cytopathic effect

CNC(=O)c1cccc2cc(Oc3ccnc4cc(OCC5(N)CC5)c(OC)cc34)ccc12 [lucitanib]
inactive: 1 nM 0.14% | 8.33 nM 2.44% | 100 nM 1.47% | 833.33 nM 2.09% | 10000 nM 2.58%

Cc1cc(CCCOc2c(C)cc(-c3noc(C(F)(F)F)n3)cc2C)on1 [pleconaril]
inactive: 1 nM 2.59% | 8.33 nM 0.33% | 100 nM -1.07% | 833.33 nM 0.02% | 10000 nM -1.34%

Nc1nc(=O)n([C@@H]2CS[C@H](CO)O2)cc1F [emtricitabine]
inactive: 1 nM -0.33% | 8.33 nM -2.03% | 100 nM 4.2% | 833.33 nM -0.69% | 10000 nM -0.34%

COC1(C[S@@+]([O-])c2ccccc2)CCN(CCc2c[nH]c3ccc(F)cc23)CC1
inactive: 1 nM 1.49% | 8.33 nM 4.84% | 100 nM 3.16% | 833.33 nM 1.05% | 10000 nM -2.13%

CN1CCCN=C1COC(=O)C(O)(c1ccccc1)C1CCCCC1 (stereo not given) [oxyphencyclimine]
inactive: 1 nM 2.48% | 8.33 nM 0.59% | 100 nM 0.28% | 833.33 nM 2.86% | 10000 nM -1.14%

COc1ccccc1OC(=O)c1ccccc1OC(C)=O [guacetisal]
inactive: 1 nM -0.24% | 8.33 nM -1.18% | 100 nM 1.85% | 833.33 nM 4.31% | 10000 nM -0.68%

COC(=O)C[C@](O)(CCC(C)(C)O)C(=O)O[C@@H]1C(OC)=C[C@]23CCCN2CCc2cc4c(cc2[C@H]13)OCO4 [harringtonine]
active: 833.33 nM 19.9%
inactive: 1 nM 1.51% | 8.33 nM 0.45% | 100 nM -10.7% | 10000 nM -9.74%

N=C(N)NC(=O)c1nc(Cl)c(N)nc1N [amiloride]
inactive: 1 nM 3.13% | 8.33 nM 3.86% | 100 nM 2.25% | 833.33 nM 3.19% | 10000 nM 3.14%

COc1cc2c(cc1OC)C1CC(=O)C(CC(C)C)CN1CC2 (stereo not given) [tetrabenazine]
inactive: 1 nM -2.11% | 8.33 nM 0.64% | 100 nM 1.22% | 833.33 nM 2.22% | 10000 nM 0.85%

NCC(=O)CCC(=O)O [5-aminolevulinic-acid]
inactive: 1 nM 1.18% | 8.33 nM 1.35% | 100 nM -3.53% | 833.33 nM -0.73% | 10000 nM 0.28%

Nc1ccc(S(=O)(=O)Nc2ccc(Cl)nn2)cc1 [sulfachlorpyridazine]
inactive: 1 nM 0.57% | 8.33 nM -0.21% | 100 nM 1.77% | 833.33 nM -1.32% | 10000 nM 0.69%

Cc1ncc([N+](=O)[O-])n1CC(O)CCl (stereo not given) [ornidazole]
inactive: 1 nM -2.81% | 8.33 nM 0.99% | 100 nM 1.14% | 833.33 nM -1.29% | 10000 nM 1.51%

CCOc1cc([C@@H](CS(C)(=O)=O)N2C(=O)c3cccc(NC(C)=O)c3C2=O)ccc1OC [apremilast]
inactive: 1 nM 2.28% | 8.33 nM -0.67% | 100 nM 1.6% | 833.33 nM -0.47% | 10000 nM -2.14%

CCCC(C)C1(CC)C(=O)NC(=O)NC1=O (stereo not given) [pentobarbital]
inactive: 1 nM 2.05% | 8.33 nM 2% | 100 nM 1.92% | 833.33 nM -1.44% | 10000 nM -1.04%

CC(C)=CCC/C(C)=C/CC/C(C)=C/CSc1ccccc1C(=O)O [salirasib]
inactive: 1 nM 2.79% | 8.33 nM 2.19% | 100 nM 1.36% | 833.33 nM 6.06% | 10000 nM 0.01%

COc1ccc(C2CC(c3ccccc3)=NN2c2ccc(S(N)(=O)=O)cc2)cc1 (stereo not given)
inactive: 1 nM 0.58% | 8.33 nM 2.1% | 100 nM 1.18% | 833.33 nM -2.57% | 10000 nM 0.95%

O=C1Nc2ccc(Cl)cc2[C@@](C#CC2CC2)(C(F)(F)F)O1 [efavirenz]
inactive: 1 nM -5.64% | 8.33 nM -1.07% | 100 nM 0% | 833.33 nM -0.49% | 10000 nM -1.92%

C=C(C)[C@H]1CN[C@H](C(=O)O)[C@H]1CC(=O)O [kainic-acid]
inactive: 1 nM -1.66% | 8.33 nM 0.99% | 100 nM 0.37% | 833.33 nM -1.94% | 10000 nM -0.79%

CC(C)(N)c1nc(-c2ccc(OC(F)(F)F)cc2)c[nH]1
inactive: 1 nM 0.82% | 8.33 nM 0.2% | 100 nM 2.45% | 833.33 nM 1.1% | 10000 nM -2.65%

O=C(O)c1cc(N2N=C(C(F)(F)F)/C(=C/c3ccc(-c4ccccc4)o3)C2=O)ccc1Cl
inactive: 1 nM 0.12% | 8.33 nM 1.11% | 100 nM 0.66% | 833.33 nM 0.57% | 10000 nM 3.69%

CCCCN(CCCC)CCC(O)c1cc2c(Cl)cc(Cl)cc2c2cc(C(F)(F)F)ccc12 (stereo not given) [halofantrine]
inactive: 1 nM -1.32% | 8.33 nM 2.28% | 100 nM 3.05% | 833.33 nM -1.63% | 10000 nM -1.68%

Nc1nc(F)nc2c1ncn2[C@@H]1O[C@H](CO)[C@@H](O)[C@@H]1O [fludarabine]
inactive: 1 nM -1.26% | 8.33 nM -3.11% | 100 nM -2.43% | 833.33 nM 1.66% | 10000 nM -0.43%

O=C(Nc1c(-c2cccs2)nc2ccccn12)c1ccc(Cl)cc1
inactive: 1 nM 1.67% | 8.33 nM -0.43% | 100 nM -1.06% | 833.33 nM 1.78% | 10000 nM 9.03%

C[C@@H]1O[C@@H](O[C@H]2[C@H](Oc3cc(O)c4c(c3)O[C@H](c3ccc(O)cc3)CC4=O)O[C@H](CO)[C@@H](O)[C@@H]2O)[C@H](O)[C@H](O)[C@H]1O [Naringin (Naringoside)]
inactive: 1 nM -3.68% | 8.33 nM -1.36% | 100 nM -3.02% | 833.33 nM -1.1% | 10000 nM 1.71%

CC(N)CCCC(C)(C)O (stereo not given) [heptaminol]
inactive: 1 nM 0.22% | 8.33 nM 3.55% | 100 nM 2.95% | 833.33 nM -3.4% | 10000 nM 0.76%

CC1(C)CN(C(=O)c2ccc(-c3cccc4nc(NC(=O)C5CC5)nn34)cc2)C1 [solcitinib]
inactive: 1 nM 0.35% | 8.33 nM 1.82% | 100 nM 2.28% | 833.33 nM 4.05% | 10000 nM 4.4%

Cc1cc([N+](=O)[O-])ccc1NS(=O)(=O)c1cc(Cl)ccc1Cl
inactive: 1 nM -3.81% | 8.33 nM -2.34% | 100 nM -0.48% | 833.33 nM 0.28% | 10000 nM 2.09%

Cc1noc2c1-c1ccccc1C(c1ccc(Cl)cc1)=N[C@H]2CC(N)=O
inactive: 1 nM -3.02% | 8.33 nM 0.61% | 100 nM -3.13% | 833.33 nM 0.14% | 10000 nM -11.1%

O=C(NCCCCN1CCN(c2cccc(Cl)c2Cl)CC1)c1ccc2c(c1)Cc1ccccc1-2
inactive: 1 nM 0.39% | 8.33 nM 2.85% | 100 nM -2.31% | 833.33 nM -1.17% | 10000 nM -3.44%

N[C@@]1(C(=O)O)CC[C@H]2[C@H](C(=O)O)[C@H]21 [eglumetad]
inactive: 1 nM 0.4% | 8.33 nM -0.24% | 100 nM -0.34% | 833.33 nM -0.18% | 10000 nM 2.06%

CCC(CC)(NC(=O)C(C)C)C(=O)N[C@@H](CCCNC(=N)N)C(=O)NC1(C(=O)NC(c2ccc(F)cc2)c2ccc(F)cc2)CCCC1
inactive: 1 nM -0.92% | 8.33 nM -1.15% | 100 nM -1.6% | 833.33 nM 0.7% | 10000 nM -3.48%

c1ccc(-c2n[nH]cc2-c2ccnc3ccccc23)nc1
inactive: 1 nM 1.81% | 8.33 nM -0.93% | 100 nM -2.43% | 833.33 nM -2.05% | 10000 nM -1.69%

CCCCCCN(CCCCCC)C(=O)Cc1c(-c2ccc(Cl)cc2)[nH]c2ccc(Cl)cc12
inactive: 1 nM 1.54% | 8.33 nM 2.57% | 100 nM -1.81% | 833.33 nM -0.56% | 10000 nM -0.57%

O=C(CCCN1CCC2(CC1)C(=O)NCN2c1ccccc1)c1ccc(F)cc1 [spiperone]
inactive: 1 nM 1.92% | 8.33 nM 1.62% | 100 nM 0.95% | 833.33 nM 9.61%
active: 10000 nM 81.1%

Oc1ccc(OC2CCCCO2)cc1 (stereo not given) [deoxyarbutin]
inactive: 1 nM -1.9% | 8.33 nM -1.93% | 100 nM -0.6% | 833.33 nM 0.9% | 10000 nM -0.71%

COc1ccc(Cl)cc1[C@]1(F)C(=O)Nc2cc(C(F)(F)F)ccc21 [flindokalner]
inactive: 1 nM 2.54% | 8.33 nM 0% | 100 nM -1.3% | 833.33 nM 1.03% | 10000 nM -0.62%

Cc1nnc(C[C@@H]2C=C(c3ccc(Cl)cc3)c3ccccc3-n3c(C)nnc32)o1
inactive: 1 nM 1.71% | 8.33 nM 0.46% | 100 nM 2.65% | 833.33 nM -4.91% | 10000 nM -11.7%

C=CC(=O)Nc1cccc(Nc2nc(Nc3ccc(Oc4ccnc(C(=O)NC)c4)cc3)ncc2F)c1
inactive: 1 nM -1.65% | 8.33 nM 1.5% | 100 nM 0.39% | 833.33 nM -1.84% | 10000 nM 9.86%

CC(C)CCC[C@@H](C)[C@H]1CC[C@H]2[C@@H]3CC=C4C[C@@H](O)CC[C@]4(C)[C@H]3CC[C@]12C [cholesterol]
inactive: 1 nM -1.33% | 8.33 nM 1.96% | 100 nM 1.08% | 833.33 nM -1.83% | 10000 nM 2.29%

C[C@H]1[C@H](NC(=O)/C(=N\OC(C)(C)C(=O)O)c2csc(N)n2)C(=O)N1S(=O)(=O)O [aztreonam]
inactive: 1 nM 3.78% | 100 nM 1.14% | 833.33 nM -1.55% | 10000 nM 0.92%
active: 8.33 nM 20%
